The results in this text go back to PubChem BioAssay (NCI).

The nature of test [1]: NCI Yeast Anticancer Drug Screen. Data for the rad50 strain (AID 155).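 Also: 0% = growth of vehicle-only cultures of the same strain.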 The conditions noted are these: S. cerevisiae rad50 strain growth inhibition, active compounds read high. The method in brief:
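Yeast carrying a defined DNA repair defect were exposed to test compounds, and growth was compared with vehicle-treated controls to give percent inhibition.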

Test [2] can be described thus: NCI Yeast Anticancer Drug Screen. Data for the mec2-1 strain (AID 157). The conditions noted are these: S. cerevisiae mec2-1 strain, active compounds read high. The method in brief:
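Using mec2-1 yeast: add compound, measure growth, express inhibition versus vehicle-treated cultures.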

Test [3] in a line: NCI Yeast Anticancer Drug Screen. Data for the sgs1 mgt1 strain (AID 161).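 Also: 0% = growth of cultures given vehicle only.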 The conditions noted are these: S. cerevisiae sgs1 mgt1 strain, active compounds read high. The method in brief: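 This yeast growth screen uses a strain with defined DNA-repair lesions; compound-treated growth is compared with vehicle-treated growth.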
Test [4] can be described thus: NCI Yeast Anticancer Drug Screen. Data for the cln2 rad14 strain (AID 165).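 Also: 0% = growth equal to vehicle treated cultures.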 The conditions noted are these: S. cerevisiae cln2 rad14 strain, active compounds read high. The method, boiled down:
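Yeast strain cln2 rad14, bearing defects in cell cycle control and DNA repair, serves as the test system; values reflect growth inhibition compared with vehicle.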

A short description of test [5]: NCI Yeast Anticancer Drug Screen. Data for the bub3 strain (AID 167). The conditions noted are these: S. cerevisiae bub3 mutant strain, active compounds read high. The method in brief:
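Compounds were applied to a genetically altered yeast strain carrying a cell-cycle control defect. Growth inhibition was scored against vehicle-treated controls.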

The nature of test [6]: NCI Yeast Anticancer Drug Screen. Data for the mlh1 rad18 strain (AID 175). The conditions noted are these: S. cerevisiae mlh1 rad18 strain growth inhibition, active compounds read high. The method in brief: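 Steps: expose repair-defective yeast to compound; measure growth; express inhibition against vehicle-treated controls.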
The mark [7] stands for this setting: at 5.0 µM (retest, dose inferred, filed as 0.5).
Setting [8] is: at 50.0 µM (retest, dose inferred, filed as 5.0).

The panel holds about 79,000 compounds, 15% with a hit somewhere; the sample as a whole holds those more often. Unmarked numbers belong to inactive results. The source made the active and inactive calls. Rule as the data show it: active = growth inhibition above about 70%; inactive = the rest.

On to `CCOC(=O)c1cnn(-c2ccccc2)c1N`, for which the growth inhibition is 62% in test [1] (setting [7]); 98% (active) in test [1] (setting [8]); 88.8% (active) in test [1] (at 50.0 µM); 26% in test [2] (setting [7]); 99% (active) in test [2] (setting [8]); 92.8% (active) in test [2] (at 50.0 µM). Moreover, the growth inhibition in test [3] (setting [7]) is 18%; in test [3] (setting [8]) it was 98% (active); in test [3] (at 50.0 µM), 89.4% (active); in test [4] (setting [7]), 15%; in test [4] (setting [8]), 97% (active); in test [4] (at 50.0 µM), 86.6% (active). Also, the growth inhibition is 63% in test [5] (setting [7]); 98% (active) in test [5] (setting [8]); 90.2% (active) in test [5] (at 50.0 µM); 23% in test [6] (setting [7]); 98% (active) in test [6] (setting [8]); 88.2% (active) in test [6] (at 50.0 µM).

For the compound `Cc1cccc(/C=N/Nc2cc(C)nc3ccccc23)n1`, the growth inhibition is 1% in test [1] (setting [7]); 2% in test [1] (setting [8]); 92.7% (active) in test [1] (at 50.0 µM); -3% in test [2] (setting [7]); -3% in test [2] (setting [8]); 37.8% in test [2] (at 50.0 µM). Further, the growth inhibition in test [3] (setting [7]) is -2%; in test [3] (setting [8]), 35%; in test [3] (at 50.0 µM), 53.6%; in test [4] (setting [7]), 5%; in test [4] (setting [8]), 40%; in test [4] (at 50.0 µM), 53.8%. In addition, the growth inhibition in test [5] (setting [7]) is 2%; in test [5] (setting [8]), 7%; in test [5] (at 50.0 µM) it was 19.7%; in test [6] (setting [7]), -1%; in test [6] (setting [8]), 34%; in test [6] (at 50.0 µM) it was 46.4%.

Regarding `C#CC(CC)(CC)NC(=O)NC(C)(C)C`, the growth inhibition is 0% in test [1] (setting [7]); -18% in test [1] (setting [8]); 2.1% in test [1] (at 50.0 µM); -26% in test [2] (setting [7]); -25% in test [2] (setting [8]); 0.85% in test [2] (at 50.0 µM). Also, the growth inhibition in test [3] (setting [7]) was -11%; in test [3] (setting [8]), -1%; in test [3] (at 50.0 µM), 35.5%; in test [4] (setting [7]) it was 2%; in test [4] (setting [8]) it was 23%; in test [4] (at 50.0 µM), -1.85%. For the same compound, the growth inhibition in test [5] (setting [7]) is -19%; in test [5] (setting [8]) it was -17%; in test [5] (at 50.0 µM), 28.4%; in test [6] (setting [7]), -21%; in test [6] (setting [8]) it was -59%; in test [6] (at 50.0 µM) it was 2.3%.

Take `C(=C\c1cnnc2ccccc12)/c1cccnc1`: the growth inhibition in test [1] (setting [7]) is 11%; in test [1] (setting [8]), 45%; in test [1] (at 50.0 µM) it was 20.8%; in test [2] (setting [7]), 18%; in test [2] (setting [8]) it was 37%; in test [2] (at 50.0 µM) it was -10.8%. Besides, the growth inhibition in test [3] (setting [7]) is 11%; in test [3] (setting [8]), 35%; in test [3] (at 50.0 µM), 2.15%; in test [4] (setting [7]), 6%; in test [4] (setting [8]), 32%; in test [4] (at 50.0 µM), 42.6%. Besides, the growth inhibition in test [5] (setting [7]) was 6%; in test [5] (setting [8]) it was 22%; in test [5] (at 50.0 µM), -13.2%; in test [6] (setting [7]), 8%; in test [6] (setting [8]) it was 36%; in test [6] (at 50.0 µM), 13.7%.

`ClC1c2ccccc2Cc2cccnc21` (stereo not drawn): the growth inhibition in test [1] (setting [7]) was 21%; in test [1] (setting [8]), 85% (active); in test [1] (at 50.0 µM) it was 75.3% (active); in test [2] (setting [7]) it was 11%; in test [2] (setting [8]) it was 24%; in test [2] (at 50.0 µM) it was 11.8%. Moreover, the growth inhibition in test [3] (setting [7]) was 10%; in test [3] (setting [8]) it was 59%; in test [3] (at 50.0 µM) it was 12.2%; in test [4] (setting [7]), 4%; in test [4] (setting [8]) it was 22%; in test [4] (at 50.0 µM) it was -5.1%. In addition, the growth inhibition in test [5] (setting [7]) is 7%; in test [5] (setting [8]), 48%; in test [5] (at 50.0 µM), -6.6%; in test [6] (setting [7]), 8%; in test [6] (setting [8]), 76% (active); in test [6] (at 50.0 µM), 23.5%.

In the case of `CC#CC#C/C=C1/C=CC(=O)O1`, the growth inhibition in test [1] (setting [7]) was 2%; in test [1] (setting [8]) it was 80% (active); in test [1] (at 50.0 µM), 27.4%; in test [2] (setting [7]), 3%; in test [2] (setting [8]) it was 66%; in test [2] (at 50.0 µM), 33.5%. The growth inhibition in test [3] (setting [7]) was 1%; in test [3] (setting [8]), 62%; in test [3] (at 50.0 µM), 42.2%; in test [4] (setting [7]), -1%; in test [4] (setting [8]), 26%; in test [4] (at 50.0 µM), -16.8%. Besides, the growth inhibition in test [5] (setting [7]) is 3%; in test [5] (setting [8]), 59%; in test [5] (at 50.0 µM) it was 13.5%; in test [6] (setting [7]), 0%; in test [6] (setting [8]), 84% (active); in test [6] (at 50.0 µM), 75% (active).
